Activity calls are given as the source filed them.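 Rule for the calls, unless noted: active = inhibition above 20% together with a positive visual image hit; inconclusive = visual image hit but inhibition not above 20%; inactive = no visual image hit.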
How the values were obtained:
[1] = inhibitors of TNFa-induced NFkB p65 translocation, primary screen, imaging, HUVEC, MLSMR starter and 10KST1 sets (AID 438); conditions: HUVEC TNFa-induced p65 nuclear translocation; cell count: measured here: nuclei count (cytotoxicity indicator), at 2.08 µM; inhibition: at 2 µM, stronger effect = higher value, 0% TNFa-plus-vehicle, 100% no-TNFa wells;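 note: compound added about 3h40 before a 20 min TNFalpha stimulation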;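 for inhibition: signal is the nuclear over cytoplasmic p65 intensity ratio per well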
[2] = inhibitors of mutant huntingtin aggregation, primary screen, imaging, exon1htt(103Q)mCFP cells, high-content imaging (AID 483;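 active = visual image review flags a hit and inhibition of aggregation exceeds 20%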;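 note: compound exposure lasted 3 days before fixation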;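 for nuclei count: percent of the per-plate median nuclei count of sample wells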); conditions: exon1htt(103Q)mCFP cell line, aggregate imaging, at 2 µM; inhibition of aggregation: stronger effect = higher value; nuclei count: measured here: cell count, toxicity
[3] = inhibitors of E-selectin induction by TNFa, primary screen, imaging, HUVEC, immunofluorescence, MLSMR starter and 10KST1 sets (AID 487;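 active = visually confirmed hit in the image check and inhibition above 20%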;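 for inhibition: signal is fraction of cell area covered by stained E-selectin grains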;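 for nuclei count: 100% = median nuclei count of all wells on the same plate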); conditions: HUVEC TNFalpha-induced E-selectin immunofluorescence imaging, at 2 µM; inhibition: stronger effect = higher value; nuclei count: measured here: cell number, toxicity
[4] = target: Voltage-gated potassium channel subunit beta-2 (Rattus norvegicus) (UniProt P62483); assay: KvBeta enzyme negative modulators, primary screen, biochemical, NADPH fluorescence (AID 622;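 active = fluorescence slope higher than the sample average by over 3 SD, cut at about -0.22 in these data, passing the limit was not always enough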;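 note: slope of raw intensity against log time taken from 70 to 1610 s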); conditions: recombinant KvBeta, 4-cyanobenzaldehyde reduction, at 10 µM, stronger effect = higher value
Sequence of Voltage-gated potassium channel subunit beta-2 (Rattus norvegicus) (P62483 whole entry, looked up): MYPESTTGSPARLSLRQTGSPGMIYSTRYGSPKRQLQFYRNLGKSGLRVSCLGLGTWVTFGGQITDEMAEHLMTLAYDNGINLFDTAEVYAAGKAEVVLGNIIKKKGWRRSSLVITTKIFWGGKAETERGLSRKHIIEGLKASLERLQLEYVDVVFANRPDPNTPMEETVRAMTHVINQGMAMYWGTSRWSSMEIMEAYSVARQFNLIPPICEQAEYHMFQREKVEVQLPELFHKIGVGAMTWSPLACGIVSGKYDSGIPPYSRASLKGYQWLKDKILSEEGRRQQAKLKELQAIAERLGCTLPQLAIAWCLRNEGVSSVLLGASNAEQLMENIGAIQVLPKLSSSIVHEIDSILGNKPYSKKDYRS

[5] = target: Voltage-gated potassium channel subunit beta-2 (Rattus norvegicus) (UniProt P62483); assay: KvBeta positive modulators, primary screen, biochemical, NADPH fluorescence (AID 623;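 active = NADPH fluorescence slope more negative than the mean of all samples by about 3 SD, 99.7% confidence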;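 note: fluorescence intensity change per second fitted from 20 to 320 s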); conditions: Recombinant KvBeta, NADPH fluorescence decrease slope, 10 min; at 10 µM; stronger effect = lower value
[6] = target: Alpha-2C adrenergic receptor (Homo sapiens) (UniProt P18825); assay: modulators of alpha2C/GIRK thallium flux, primary screen, cell-based, HEK293 alpha2C/GIRK1/2 (AID 624;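 active = fluorescence slope after compound addition differing from the mean of all screened samples at 99.7% confidence, in either direction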;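 note: slope of fluorescence ratio to pre-addition baseline per second over 15 to 24 s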); conditions: thallium flux BTC fluorescence, at 10 µM, actives lie on both sides
Sequence of Alpha-2C adrenergic receptor (Homo sapiens) (P18825 whole entry, looked up): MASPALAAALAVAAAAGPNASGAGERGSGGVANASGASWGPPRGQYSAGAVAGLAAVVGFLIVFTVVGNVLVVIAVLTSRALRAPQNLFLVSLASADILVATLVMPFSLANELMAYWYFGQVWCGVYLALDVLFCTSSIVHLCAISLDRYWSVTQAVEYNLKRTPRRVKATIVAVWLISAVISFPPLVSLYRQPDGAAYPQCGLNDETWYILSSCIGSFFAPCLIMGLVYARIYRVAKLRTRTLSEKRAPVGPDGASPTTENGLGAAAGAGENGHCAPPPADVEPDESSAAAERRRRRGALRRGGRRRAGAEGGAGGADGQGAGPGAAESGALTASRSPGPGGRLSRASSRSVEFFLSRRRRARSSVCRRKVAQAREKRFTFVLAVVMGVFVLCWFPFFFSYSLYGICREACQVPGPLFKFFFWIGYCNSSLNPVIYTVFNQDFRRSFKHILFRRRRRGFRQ

[7] = inhibitors of Sendai virus-induced IRF3 signaling, primary screen, TLR/RLR signaling modifier project, cell-based, Sendai virus stimulus, luciferase, 10K MLSCN set (AID 602276;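 active = inhibition at or above 50% at 10 µM; inactive = inhibition below 50%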;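 note: firefly luciferase from ISG56 promoter only with Renilla not read in this screen; 0% = Sendai virus plus DMSO and 100% = medium plus DMSO without virus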); conditions: HEK293 RL24 IRF3 luciferase reporter, at 10 µM, stronger effect = higher value
[8] = inhibitors of poly I:C-induced TLR3 signaling, primary screen, cell-based, poly I:C stimulus, luciferase, 10K MLSCN set (AID 602277;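 active = inhibition of the reporter signal at or above 50%; inactive = inhibition below 50%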); conditions: HEK293-TLR3 RL24 IRF3 luciferase reporter, at 10 µM, stronger effect = higher value

| SMILES | cell count [1] | inhibition [1] | inhibition of aggregation [2] | nuclei count [2] [%] | inhibition [3] | nuclei count [3] [%] | fluorescence slope [4] | NADPH fluorescence slope [5] | slope [6] | inhibition [7] | inhibition [8] |
| --- | --- | --- | --- | --- | --- | --- | --- | --- | --- | --- | --- |
| CCc1cccc(NC(=O)C2CCCN(S(=O)(=O)c3c(C)[nH]c(=O)[nH]c3=O)C2)c1 (stereo not given) | 325 | -10.3% (inactive) | 0.8% (inactive) | 106 | -57.4% (inactive) | 104 | -0.405 (inactive) | -3.6e-05 (inactive) | 0.0033 (inactive) | 9.85% (inactive) | 23.9% (inactive) |
| Oc1ccc2ccccc2c1CN1CCN(c2ccccc2F)CC1 | 564 | 2.2% (inactive) | 7.8% (inactive) | 107 | 9.5% (inactive) | 111 | -0.574 (inactive) | -3.4e-05 (inactive) | 0.00592 (inactive) | 9.17% (inactive) | 26.6% (inactive) |
| CN(c1ccccc1)S(=O)(=O)c1ccc(C(=O)OCC(=O)NCc2ccco2)cc1 | 608 | 11.6% (inactive) | 14.7% (inactive) | 112 | -37.2% (inactive) | 99.7 | -0.588 (inactive) | 2e-05 (inactive) | 0.00551 (inactive) | -14.7% (inactive) | 0.385% (inactive) |
| Cc1nc(NC2=NCN(CC3CCCO3)CN2)nc2ccccc12 (stereo not given) | 346 | -11.7% (inactive) | 28.4% (active) | 84.3 | 29% (inactive) | 98.5 | -0.548 (inactive) | -8.4e-06 (inactive) | 0.00499 (inactive) | 15.3% (inactive) | 28.6% (inactive) |
| CC(NS(=O)(=O)c1ccccc1)C(c1cccs1)N1CCN(C)CC1 (stereo not given) | 445 | -6.7% (inactive) | -18.1% (inactive) | 111 | -262% (inactive) | 137 | -0.321 (inactive) | -9.7e-06 (inactive) | 0.00347 (inactive) | 20.5% (inactive) | 36.2% (inactive) |
| C=CCOc1nc2c(c(=O)n(C)c(=O)n2C)n1C | 339 | 1% (inactive) | -1.3% (inactive) | 113 | 0.3% (inactive) | 119 | -0.444 (inactive) | -4.9e-05 (inactive) | 0.00278 (inactive) | 6.05% (inactive) | 34.1% (inactive) |
| CCc1nc(C)ccc1OCC(=O)O | 332 | 1% (inactive) | -30% (inactive) | 89.2 | 9.9% (inactive) | 102 | -0.459 (inactive) | -6.3e-05 (inactive) | 0.00578 (inactive) | -11.9% (inactive) | -14.7% (inactive) |
| Cc1c(C(=O)N2CCCC2)sc(NC(=O)c2cccs2)c1C#N | 706 | 17.1% (inactive) | 10.4% (inactive) | 86.7 | -67.6% (inactive) | 130 | -0.504 (inactive) | -8.5e-06 (inactive) | 0.00564 (inactive) | 14.8% (inactive) | 12.4% (inactive) |
| O=C(Cc1cccs1)Nc1nnc(CCc2ccccc2)s1 | 382 | 1.5% (inactive) | 15.6% (inactive) | 110 | -152% (inactive) | 117 | -0.437 (inactive) | -5.5e-05 (inactive) | 0.00318 (inactive) | 9.85% (inactive) | 31.2% (inactive) |
| CC(=O)Nc1ccc(OC(=O)c2cccs2)cc1 | 716 | 10.2% (inactive) | -5% (inactive) | 107 | 27.9% (inactive) | 94.2 | -0.473 (inactive) | 5.9e-06 (inactive) | 0.00674 (inactive) | 8.66% (inactive) | 20% (inactive) |
| CC1CCN(c2c(NCc3ccc(C(=O)N4c5ccccc5CC4C)cc3)c(=O)c2=O)CC1 (stereo not given) | 726 | -5.7% (inactive) | 31.5% (inactive) | 104 | -38.2% (inactive) | 105 | -0.572 (inactive) | -3.6e-05 (inactive) | 0.00643 (inactive) | 21.8% (inactive) | 45.8% (inactive) |
| Cc1cc(C)n2nc[n+](C)c2n1 | 685 | -12.9% (inactive) | -10% (inactive) | 103 | -17.6% (inactive) | 120 | -0.537 (inactive) | 3.6e-05 (inactive) | 0.0066 (inactive) | -6.03% (inactive) | -6.5% (inactive) |
| O=C(CSc1nc2ccccc2s1)N1CCOCC1 | 330 | 0.5% (inactive) | -12.6% (inactive) | 105 | -38.9% (inactive) | 118 | -0.525 (inactive) | -1.9e-05 (inactive) | 0.00424 (inactive) | -27.4% (inactive) | -58.1% (inactive) |
| Cc1ccc(-c2noc(CN3CCN(c4ccccc4F)CC3)n2)cc1 | 468 | -2.6% (inactive) | -0.3% (inactive) | 84.1 | -30.6% (inactive) | 101 | -0.556 (inactive) | -3.7e-05 (inactive) | 0.00746 (inactive) | 14.7% (inactive) | 39% (inactive) |
| COc1ccc(-c2nc(C#N)c(NCCCN(C)C)o2)cc1OC | 713 | -9.1% (inactive) | -8.5% (inactive) | 99.3 | -8.3% (inactive) | 98.4 | -0.222 (active) | -1.8e-06 (inactive) | 0.00305 (inactive) | 1.52% (inactive) | 33.3% (inactive) |
